The record followed here is PubChem BioAssay (NCI).

The structures appear in SMILES notation. This is part of a sample that, as a whole, favours compounds with a hit. Of some 79,000 tested, about 15% had one in any assay. A number with no mark means an inactive call. Active and inactive are the calls of the source. Cut-off read from the data, not from the text of the source: active = growth inhibition above about 70%; inactive = the rest.

One assay is described as follows: NCI Yeast Anticancer Drug Screen. Data for the rad50 strain (AID 155).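 Note: 0% = growth of vehicle-only cultures of the same strain.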 The note with it: S. cerevisiae rad50 strain growth inhibition; at 50.0 µM (retest, dose inferred, filed as 5.0); stronger effect = higher value. The method in brief: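 Inhibition values express reduced yeast growth in compound-treated cultures relative to vehicle-treated controls.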
Consider `CCOC(=O)CNC(=O)C1C2c3ccccc3C(c3ccccc32)C1C(=O)O` (stereo not given), for which the growth inhibition is 38%.

For `O=[N+]([O-])c1ccc(NP(=S)(Nc2ccc([N+](=O)[O-])cc2)c2ccccc2)cc1`, the growth inhibition is 91% (active).

With `O=P(c1ccccc1)(c1ccccc1)c1ccccc1.[Cl][Sn]([c]1ccccc1)([c]1ccccc1)[c]1ccccc1`, the growth inhibition is 98% (active).

Regarding `CC(C)(C)OOC(=O)/C=C\C(=O)OOC(C)(C)C`, the growth inhibition is -1%.

As for `Cc1cc2c(cc1O)C(C)(C)CCC2(C)C`, the growth inhibition was 70% (active).

For `N#CC(C#N)=Cc1ccc(Cl)o1`, the growth inhibition is 54%.

`COc1c(Br)cc(/C=C/[N+](=O)[O-])cc1Br`: the growth inhibition was 98% (active).

Take `[O]=[Sb]([OH])([OH])[c]1ccc(NC2OC(CO)C(O)C(O)C2O)cc1` (stereo not given): the growth inhibition is -6%.

As for `NC(=S)C1=C(N)Oc2c(c(=O)oc3ccccc23)C1c1ccc(Br)cc1` (stereo not given), the growth inhibition is 66%.

On to `COS(=O)(=O)c1ccccc1`, for which the growth inhibition is -2%.

Turning to `O=[N+]([O-])c1cc[n+]([O-])c2ccccc12`, the growth inhibition was 98% (active).

In the case of `O=C(c1ccccc1)c1c(CC(O)c2cccnc2)n(C(=O)c2ccccc2)c2ccccc12` (stereo not given), the growth inhibition is 96% (active).

As for `Nc1nc2ncnc(N)c2nc1-c1ccc(N(CCCl)CCCl)cc1`, the growth inhibition is 46%.

With `O=C1c2ccccc2CCC1Br` (stereo not given), the growth inhibition is 99% (active).

With `CC1CCCC[N-]1.CC1CCCC[N-]1.N#C[S-].N#C[S-].[Cd]` (stereo not given), the growth inhibition is 87% (active).

For `CCOP(=O)(OCC)/C(C#N)=C/c1ccc(Br)cc1`, the growth inhibition was 95% (active).

As to `CN(CCCl)Cc1ccc(OCc2ccccc2)c(OCc2ccccc2)c1`, the growth inhibition is 98% (active).

Take `O=C(O)c1cccc2cccc(C(=O)O)c12.[Hg]`: the growth inhibition is 99% (active).

With `S=c1[nH]c2ccccc2s1.[Pb]`, the growth inhibition was 16%.

For `COc1ccc([As](O[As](c2ccc(OC)cc2)c2ccc(OC)cc2)c2ccc(OC)cc2)cc1`, the growth inhibition was 99% (active).

Take `CC1=C/C(=C2/N=C(N(C)C)SS2)C(C)=N1`: the growth inhibition is 78% (active).

With `CN1C2CCC1c1c([nH]c3ccccc13)C2` (stereo not given), the growth inhibition was -23%.

Regarding `C[CH2][Sn]([Br])([CH2]C)[c]1ccccc1CN(C)C`, the growth inhibition is 76% (active).

On to `O=C(CCl)Nc1ccc(Cl)cc1`, for which the growth inhibition is 44%.

In the case of `ClC1CCCCC1[Se](Cl)(Cl)C1CCCCC1Cl` (stereo not given), the growth inhibition is 98% (active).

Turning to `Cc1cc(C(C)(C)c2ccc(O)c(C)c2)ccc1O`, the growth inhibition was 98% (active).

For the compound `O=[N+]([O-])O.[In]`, the growth inhibition was 49%.

Consider `[pH]1p2[pH]p3p1p3[pH]2.c1cc[c]([Ge]([c]2ccccc2)[c]2ccccc2)cc1.c1cc[c]([Ge]([c]2ccccc2)[c]2ccccc2)cc1.c1cc[c]([Ge]([c]2ccccc2)[c]2ccccc2)cc1`, for which the growth inhibition was 82% (active).

Consider `C1=CC2CCC[N-]C2N1.C1=CC2CCC[N-]C2N1.[I][Pt+2][I]` (stereo not given), for which the growth inhibition was 99% (active).

For the compound `O=[N+]([O-])/C=C/c1cccc(F)c1`, the growth inhibition was 99% (active).

With `O=[N+]([O-])c1ccc(CS(=O)(=O)C(Cl)(Cl)Cl)o1`, the growth inhibition is 99% (active).

For `CC(=O)[O][Hg][c]1ccc(N)[c]([Hg][O]C(C)=O)c1`, the growth inhibition is 98% (active).

`CNP(=O)(Oc1cc(Cl)c(Cl)cc1Cl)N1CCN(c2ccccc2)CC1` (stereo not given): the growth inhibition is 81% (active).

For `Cc1ccc2c(c1)N(CCN(CCCl)CCCl)c1c(ccc3ccccc13)S2`, the growth inhibition is 83% (active).

For the compound `CC1(C(=O)O)CCCC2(C)c3cc(O)ccc3CCC12` (stereo not given), the growth inhibition is 83% (active).

As to `C#CC(O)(CC)CC`, the growth inhibition was 10%.

On to `CC1CC[N-]C(C)C1.CN(C)C=O.[Cl][Pt][Cl]` (stereo not given), for which the growth inhibition is 100% (active).

As to `CN1CCN(c2ccc3nc(-c4ccc5nc(-c6ccc(N(C)CCCl)cc6)[nH]c5c4)[nH]c3c2)CC1`, the growth inhibition was 99% (active).

As to `CC(=O)NNc1ccccc1`, the growth inhibition was 44%.

In the case of `CC(C)[S-].CC(C)[S-].[Pt+2].c1ccc([PH+](c2ccccc2)c2ccccc2)cc1.c1ccc([PH+](c2ccccc2)c2ccccc2)cc1`, the growth inhibition is 96% (active).

The same assay, now with this note: S. cerevisiae rad50 strain growth inhibition; at 50.0 µM; stronger effect = higher value.
`CCOC(=O)CNC(=O)C1C2c3ccccc3C(c3ccccc32)C1C(=O)O` (stereo not given): the growth inhibition was 90.3% (active).

As for `O=[N+]([O-])c1ccc(NP(=S)(Nc2ccc([N+](=O)[O-])cc2)c2ccccc2)cc1`, the growth inhibition is 93% (active).

For the compound `O=P(c1ccccc1)(c1ccccc1)c1ccccc1.[Cl][Sn]([c]1ccccc1)([c]1ccccc1)[c]1ccccc1`, the growth inhibition was 99.6% (active).

In the case of `CC(C)(C)OOC(=O)/C=C\C(=O)OOC(C)(C)C`, the growth inhibition was 5.05%.

For `Cc1cc2c(cc1O)C(C)(C)CCC2(C)C`, the growth inhibition was -6.9%.

Take `N#CC(C#N)=Cc1ccc(Cl)o1`: the growth inhibition is 59.6%.

As for `COc1c(Br)cc(/C=C/[N+](=O)[O-])cc1Br`, the growth inhibition was 92.4% (active).

Take `[O]=[Sb]([OH])([OH])[c]1ccc(NC2OC(CO)C(O)C(O)C2O)cc1` (stereo not given): the growth inhibition is 6.45%.

On to `NC(=S)C1=C(N)Oc2c(c(=O)oc3ccccc23)C1c1ccc(Br)cc1` (stereo not given), for which the growth inhibition is 20.1%.

In the case of `COS(=O)(=O)c1ccccc1`, the growth inhibition is -2.5%.

Take `O=[N+]([O-])c1cc[n+]([O-])c2ccccc12`: the growth inhibition was 99.2% (active).

Regarding `O=C(c1ccccc1)c1c(CC(O)c2cccnc2)n(C(=O)c2ccccc2)c2ccccc12` (stereo not given), the growth inhibition was 91% (active).

Take `Nc1nc2ncnc(N)c2nc1-c1ccc(N(CCCl)CCCl)cc1`: the growth inhibition is 55.7%.

On to `O=C1c2ccccc2CCC1Br` (stereo not given), for which the growth inhibition was 99% (active).

Regarding `CC1CCCC[N-]1.CC1CCCC[N-]1.N#C[S-].N#C[S-].[Cd]` (stereo not given), the growth inhibition was 93.2% (active).

Regarding `CCOP(=O)(OCC)/C(C#N)=C/c1ccc(Br)cc1`, the growth inhibition was 92.3% (active).

`CN(CCCl)Cc1ccc(OCc2ccccc2)c(OCc2ccccc2)c1`: the growth inhibition is 99.7% (active).

`O=C(O)c1cccc2cccc(C(=O)O)c12.[Hg]`: the growth inhibition is 99.4% (active).

Take `S=c1[nH]c2ccccc2s1.[Pb]`: the growth inhibition is 93.7% (active).

For the compound `COc1ccc([As](O[As](c2ccc(OC)cc2)c2ccc(OC)cc2)c2ccc(OC)cc2)cc1`, the growth inhibition is 99.2% (active).

For the compound `CC1=C/C(=C2/N=C(N(C)C)SS2)C(C)=N1`, the growth inhibition is 13.2%.

Take `CN1C2CCC1c1c([nH]c3ccccc13)C2` (stereo not given): the growth inhibition was 3.25%.

For the compound `C[CH2][Sn]([Br])([CH2]C)[c]1ccccc1CN(C)C`, the growth inhibition is 46.2%.

`O=C(CCl)Nc1ccc(Cl)cc1`: the growth inhibition was 54.6%.

On to `ClC1CCCCC1[Se](Cl)(Cl)C1CCCCC1Cl` (stereo not given), for which the growth inhibition was 99% (active).

For `Cc1cc(C(C)(C)c2ccc(O)c(C)c2)ccc1O`, the growth inhibition was 99.3% (active).

Turning to `O=[N+]([O-])O.[In]`, the growth inhibition is 11.6%.

`[pH]1p2[pH]p3p1p3[pH]2.c1cc[c]([Ge]([c]2ccccc2)[c]2ccccc2)cc1.c1cc[c]([Ge]([c]2ccccc2)[c]2ccccc2)cc1.c1cc[c]([Ge]([c]2ccccc2)[c]2ccccc2)cc1`: the growth inhibition is 2.35%.

`C1=CC2CCC[N-]C2N1.C1=CC2CCC[N-]C2N1.[I][Pt+2][I]` (stereo not given): the growth inhibition is 99% (active).

On to `O=[N+]([O-])/C=C/c1cccc(F)c1`, for which the growth inhibition is 99.5% (active).

On to `O=[N+]([O-])c1ccc(CS(=O)(=O)C(Cl)(Cl)Cl)o1`, for which the growth inhibition was 95.5% (active).

Turning to `CC(=O)[O][Hg][c]1ccc(N)[c]([Hg][O]C(C)=O)c1`, the growth inhibition is 99.5% (active).

For `CNP(=O)(Oc1cc(Cl)c(Cl)cc1Cl)N1CCN(c2ccccc2)CC1` (stereo not given), the growth inhibition was 98.8% (active).

As to `Cc1ccc2c(c1)N(CCN(CCCl)CCCl)c1c(ccc3ccccc13)S2`, the growth inhibition is 90.2% (active).

As to `CC1(C(=O)O)CCCC2(C)c3cc(O)ccc3CCC12` (stereo not given), the growth inhibition is 18.4%.

`C#CC(O)(CC)CC`: the growth inhibition is 69.1%.

Regarding `CC1CC[N-]C(C)C1.CN(C)C=O.[Cl][Pt][Cl]` (stereo not given), the growth inhibition is 80.7% (active).

With `CN1CCN(c2ccc3nc(-c4ccc5nc(-c6ccc(N(C)CCCl)cc6)[nH]c5c4)[nH]c3c2)CC1`, the growth inhibition is 98.4% (active).

On to `CC(=O)NNc1ccccc1`, for which the growth inhibition was 62.5%.

On to `CC(C)[S-].CC(C)[S-].[Pt+2].c1ccc([PH+](c2ccccc2)c2ccccc2)cc1.c1ccc([PH+](c2ccccc2)c2ccccc2)cc1`, for which the growth inhibition is 88.2% (active).
